# Assays:
# Assay in all cases: DAPPL (digital affinity profiling via proximity ligation, sequencing); 10 mM Tris-HCl pH 7.5, 50 mM NaCl, 1 mM DTT, 4% glycerol, room temperature, 30 min; GST-TFs on glutathione beads, 16-mer random dsDNA library, 0.1% formaldehyde crosslink after washing; high values mean tight binding
# FEV = target: T1, FEV (Homo sapiens, UniProt Q99581 1-238); conditions: protein: recombinant; tags: N-terminal GST; dsDNA, one strand shown
# T1 sequence: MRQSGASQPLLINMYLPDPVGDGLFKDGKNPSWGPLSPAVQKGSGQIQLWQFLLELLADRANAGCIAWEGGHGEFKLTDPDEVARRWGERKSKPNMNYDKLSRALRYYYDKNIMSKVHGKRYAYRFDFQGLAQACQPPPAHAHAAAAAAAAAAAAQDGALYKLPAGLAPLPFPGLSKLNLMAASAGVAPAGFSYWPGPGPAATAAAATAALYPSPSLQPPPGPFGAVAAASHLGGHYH
# Method in brief: (§1)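 Human transcription factors fused to GST were expressed in yeast, captured on glutathione beads, given DNA barcodes and pooled with a GST-only negative control. Pools were incubated with 200 nmole of a 16-mer random double-stranded DNA library in Tris/NaCl/DTT/glycerol buffer at room temperature for 30 min. They were then washed, crosslinked with 0.1% formaldehyde, proximity-ligated (BsaI/T4 ligase, 1 h, 37 °C), PCR-amplified and sequenced on an Illumina NextSeq500. Binding signal is each 6-mer's read frequency for a factor divided by its frequency for the GST control.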
# ETV5 = ETV5 (Homo sapiens, UniProt P41161 1-510); conditions: protein: recombinant; tags: N-terminal GST; dsDNA, one strand shown
# Chain of ETV5 (P41161 whole entry): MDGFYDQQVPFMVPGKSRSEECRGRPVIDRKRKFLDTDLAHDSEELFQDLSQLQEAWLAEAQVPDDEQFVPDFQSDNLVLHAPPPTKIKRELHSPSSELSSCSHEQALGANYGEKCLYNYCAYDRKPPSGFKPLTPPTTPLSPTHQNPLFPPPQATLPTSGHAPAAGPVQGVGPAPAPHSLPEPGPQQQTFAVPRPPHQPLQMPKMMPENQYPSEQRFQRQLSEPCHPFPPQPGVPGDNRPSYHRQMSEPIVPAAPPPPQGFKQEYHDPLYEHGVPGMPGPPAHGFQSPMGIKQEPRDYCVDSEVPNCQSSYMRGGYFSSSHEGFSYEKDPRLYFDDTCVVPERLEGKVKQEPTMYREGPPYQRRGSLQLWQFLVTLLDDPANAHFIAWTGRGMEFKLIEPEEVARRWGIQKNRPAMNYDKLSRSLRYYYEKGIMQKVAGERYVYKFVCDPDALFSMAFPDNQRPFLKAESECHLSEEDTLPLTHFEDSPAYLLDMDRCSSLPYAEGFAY
# Method in brief: as §1
# HSF1 = HSF1 (Homo sapiens, UniProt Q00613 1-529); conditions: protein: recombinant; tags: N-terminal GST; chain copies: 3; dsDNA, one strand shown
# Chain of HSF1 (Q00613 whole entry): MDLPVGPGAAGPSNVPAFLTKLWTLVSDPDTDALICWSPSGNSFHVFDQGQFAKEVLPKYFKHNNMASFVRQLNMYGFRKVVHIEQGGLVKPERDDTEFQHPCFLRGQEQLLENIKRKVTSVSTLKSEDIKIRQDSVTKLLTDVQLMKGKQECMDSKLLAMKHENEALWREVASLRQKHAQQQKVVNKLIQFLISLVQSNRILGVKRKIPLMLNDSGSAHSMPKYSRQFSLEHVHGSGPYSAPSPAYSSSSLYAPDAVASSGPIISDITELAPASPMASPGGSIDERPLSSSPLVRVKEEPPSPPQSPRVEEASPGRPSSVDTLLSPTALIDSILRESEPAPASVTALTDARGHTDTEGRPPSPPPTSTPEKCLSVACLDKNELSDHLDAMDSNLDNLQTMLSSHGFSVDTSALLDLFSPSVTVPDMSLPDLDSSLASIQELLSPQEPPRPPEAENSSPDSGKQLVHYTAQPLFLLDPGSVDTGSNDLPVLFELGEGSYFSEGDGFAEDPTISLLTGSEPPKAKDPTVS
# Method in brief: as §1
# SPIC = target: T2, SPIC (Homo sapiens, UniProt Q8N5J4 1-248); conditions: protein: recombinant; tags: N-terminal GST; dsDNA, one strand shown
# T2 sequence: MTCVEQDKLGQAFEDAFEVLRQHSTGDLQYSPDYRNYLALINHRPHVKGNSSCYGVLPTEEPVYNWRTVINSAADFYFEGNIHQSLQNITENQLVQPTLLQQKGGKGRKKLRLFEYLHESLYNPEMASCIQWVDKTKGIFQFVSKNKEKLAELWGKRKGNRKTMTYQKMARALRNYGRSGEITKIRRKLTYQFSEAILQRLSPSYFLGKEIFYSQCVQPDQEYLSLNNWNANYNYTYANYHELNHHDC
# Method in brief: as §1
# ELF4 = ELF4 (Homo sapiens, UniProt Q99607 1-663); conditions: protein: recombinant; tags: N-terminal GST; dsDNA, one strand shown
# Chain of ELF4 (Q99607 whole entry): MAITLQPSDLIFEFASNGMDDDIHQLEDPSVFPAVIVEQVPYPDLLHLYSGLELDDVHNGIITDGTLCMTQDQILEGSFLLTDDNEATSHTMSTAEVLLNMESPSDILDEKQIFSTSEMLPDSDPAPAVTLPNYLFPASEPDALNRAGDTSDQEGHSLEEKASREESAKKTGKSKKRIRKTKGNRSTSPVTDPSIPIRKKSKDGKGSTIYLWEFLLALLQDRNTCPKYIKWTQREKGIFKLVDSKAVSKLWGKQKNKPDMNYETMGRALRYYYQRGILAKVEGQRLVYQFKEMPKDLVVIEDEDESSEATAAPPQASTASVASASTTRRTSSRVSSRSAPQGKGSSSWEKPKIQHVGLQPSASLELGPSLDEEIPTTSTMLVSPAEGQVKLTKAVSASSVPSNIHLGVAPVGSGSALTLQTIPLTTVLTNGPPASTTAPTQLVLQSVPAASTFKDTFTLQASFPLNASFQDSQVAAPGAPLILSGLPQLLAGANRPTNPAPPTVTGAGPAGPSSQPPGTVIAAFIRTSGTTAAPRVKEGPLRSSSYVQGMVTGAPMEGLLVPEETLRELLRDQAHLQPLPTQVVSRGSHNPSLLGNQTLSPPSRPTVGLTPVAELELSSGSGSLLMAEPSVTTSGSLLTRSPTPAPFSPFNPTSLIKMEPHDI
# Method in brief: as §1
# ELK4 = target: T3, ELK4 (Homo sapiens, UniProt P28324-2 1-405); conditions: protein: recombinant; tags: N-terminal GST; dsDNA, one strand shown
# T3 sequence: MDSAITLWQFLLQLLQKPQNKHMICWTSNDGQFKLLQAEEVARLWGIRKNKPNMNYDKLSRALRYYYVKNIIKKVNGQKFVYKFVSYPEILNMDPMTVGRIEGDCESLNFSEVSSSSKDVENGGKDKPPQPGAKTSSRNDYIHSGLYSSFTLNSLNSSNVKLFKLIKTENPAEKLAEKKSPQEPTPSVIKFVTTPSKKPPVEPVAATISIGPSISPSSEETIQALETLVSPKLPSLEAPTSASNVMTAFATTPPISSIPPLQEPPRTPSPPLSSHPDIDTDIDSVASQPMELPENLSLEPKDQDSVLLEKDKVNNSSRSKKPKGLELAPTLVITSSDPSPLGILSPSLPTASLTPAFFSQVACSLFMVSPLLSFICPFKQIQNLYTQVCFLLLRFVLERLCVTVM
# Method in brief: as §1
# ETV2 = target: T4, ETV2 (Homo sapiens, UniProt O00321 1-342); conditions: protein: recombinant; tags: N-terminal GST; dsDNA, one strand shown
# T4 sequence: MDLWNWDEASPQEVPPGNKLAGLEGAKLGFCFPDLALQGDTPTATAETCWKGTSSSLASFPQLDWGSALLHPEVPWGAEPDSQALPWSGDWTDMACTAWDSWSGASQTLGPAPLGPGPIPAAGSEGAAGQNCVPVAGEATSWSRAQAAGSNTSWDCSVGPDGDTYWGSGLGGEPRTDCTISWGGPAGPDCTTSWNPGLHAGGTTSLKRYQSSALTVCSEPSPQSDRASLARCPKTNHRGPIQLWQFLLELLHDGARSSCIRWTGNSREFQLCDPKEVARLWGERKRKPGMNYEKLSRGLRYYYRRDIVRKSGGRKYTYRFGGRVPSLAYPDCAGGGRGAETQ
# Method in brief: as §1
# ELF3 = target: T5, ELF3 (Homo sapiens, UniProt P78545 1-371); conditions: protein: recombinant; tags: N-terminal GST; dsDNA, one strand shown
# T5 sequence: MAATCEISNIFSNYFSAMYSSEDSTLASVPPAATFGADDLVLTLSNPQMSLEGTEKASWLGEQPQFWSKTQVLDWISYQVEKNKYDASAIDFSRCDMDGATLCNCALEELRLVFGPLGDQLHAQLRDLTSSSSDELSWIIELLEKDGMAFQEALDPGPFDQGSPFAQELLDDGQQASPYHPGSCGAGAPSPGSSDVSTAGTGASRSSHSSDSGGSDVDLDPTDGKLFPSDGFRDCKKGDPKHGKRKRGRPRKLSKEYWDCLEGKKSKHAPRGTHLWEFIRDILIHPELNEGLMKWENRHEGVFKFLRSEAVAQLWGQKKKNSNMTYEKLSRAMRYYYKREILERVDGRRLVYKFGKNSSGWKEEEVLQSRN
# Method in brief: as §1
# CRX = CRX (Homo sapiens, UniProt O43186 1-299); conditions: protein: recombinant; tags: N-terminal GST; dsDNA, one strand shown
# Chain of CRX (O43186 whole entry): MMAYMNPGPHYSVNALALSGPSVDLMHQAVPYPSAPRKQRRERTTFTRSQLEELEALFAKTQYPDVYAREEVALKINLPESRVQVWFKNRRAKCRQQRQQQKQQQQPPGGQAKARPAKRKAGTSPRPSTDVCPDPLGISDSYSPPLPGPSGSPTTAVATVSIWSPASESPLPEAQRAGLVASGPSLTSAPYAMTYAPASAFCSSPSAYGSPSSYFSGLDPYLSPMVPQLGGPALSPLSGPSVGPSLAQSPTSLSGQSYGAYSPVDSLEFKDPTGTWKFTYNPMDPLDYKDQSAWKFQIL
# Method in brief: as §1
# ETV1 = ETV1 (Homo sapiens, UniProt P50549 1-477); conditions: protein: recombinant; tags: N-terminal GST; dsDNA, one strand shown
# Chain of ETV1 (P50549 whole entry): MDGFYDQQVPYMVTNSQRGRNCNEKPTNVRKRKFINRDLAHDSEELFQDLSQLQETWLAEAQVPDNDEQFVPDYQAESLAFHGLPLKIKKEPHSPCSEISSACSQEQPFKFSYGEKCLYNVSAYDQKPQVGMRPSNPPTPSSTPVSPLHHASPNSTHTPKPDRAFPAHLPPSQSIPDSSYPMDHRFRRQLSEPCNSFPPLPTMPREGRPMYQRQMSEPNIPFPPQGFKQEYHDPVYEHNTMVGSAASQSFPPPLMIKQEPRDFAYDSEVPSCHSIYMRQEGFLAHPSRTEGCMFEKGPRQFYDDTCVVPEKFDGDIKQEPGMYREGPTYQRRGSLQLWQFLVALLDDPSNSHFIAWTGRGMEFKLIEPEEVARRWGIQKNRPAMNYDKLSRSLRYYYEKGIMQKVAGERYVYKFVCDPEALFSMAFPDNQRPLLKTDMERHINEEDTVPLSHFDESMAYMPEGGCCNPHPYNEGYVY
# Method in brief: as §1
# ERF = target: T6, ERF (Homo sapiens, UniProt P50548 1-548); conditions: protein: recombinant; tags: N-terminal GST; dsDNA, one strand shown
# T6 sequence: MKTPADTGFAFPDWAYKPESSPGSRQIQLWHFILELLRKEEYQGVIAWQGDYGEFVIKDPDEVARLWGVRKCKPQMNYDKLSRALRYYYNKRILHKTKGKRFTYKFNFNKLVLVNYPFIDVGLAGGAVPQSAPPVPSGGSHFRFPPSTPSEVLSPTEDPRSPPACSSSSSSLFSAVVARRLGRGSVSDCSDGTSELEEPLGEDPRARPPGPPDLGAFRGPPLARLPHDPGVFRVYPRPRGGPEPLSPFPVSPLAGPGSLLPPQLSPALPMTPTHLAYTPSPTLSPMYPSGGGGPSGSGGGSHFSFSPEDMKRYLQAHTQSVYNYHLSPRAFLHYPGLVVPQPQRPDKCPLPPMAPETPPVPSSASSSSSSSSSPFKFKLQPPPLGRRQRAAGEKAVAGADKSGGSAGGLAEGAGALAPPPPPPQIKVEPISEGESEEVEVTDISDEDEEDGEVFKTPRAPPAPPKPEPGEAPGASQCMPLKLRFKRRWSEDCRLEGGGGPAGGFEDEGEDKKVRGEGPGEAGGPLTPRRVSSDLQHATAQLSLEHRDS
# Method in brief: as §1
# ETV3L = target: T7, ETV3L (Homo sapiens, UniProt Q6ZN32 1-361); conditions: protein: recombinant; tags: N-terminal GST; dsDNA, one strand shown
# T7 sequence: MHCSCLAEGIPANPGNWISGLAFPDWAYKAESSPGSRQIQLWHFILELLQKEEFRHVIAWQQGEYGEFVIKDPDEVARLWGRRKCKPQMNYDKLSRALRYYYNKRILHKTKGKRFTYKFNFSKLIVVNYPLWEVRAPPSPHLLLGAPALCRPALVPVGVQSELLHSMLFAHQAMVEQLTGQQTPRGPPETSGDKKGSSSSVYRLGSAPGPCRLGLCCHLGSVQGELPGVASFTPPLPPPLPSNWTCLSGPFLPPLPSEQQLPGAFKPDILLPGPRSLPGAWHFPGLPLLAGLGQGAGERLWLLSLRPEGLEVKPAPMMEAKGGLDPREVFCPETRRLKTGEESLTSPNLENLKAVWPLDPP
# Method in brief: as §1
# ETS2 = target: T8, ETS2 (Homo sapiens, UniProt P15036 1-469); conditions: protein: recombinant; tags: N-terminal GST; dsDNA, one strand shown
# T8 sequence: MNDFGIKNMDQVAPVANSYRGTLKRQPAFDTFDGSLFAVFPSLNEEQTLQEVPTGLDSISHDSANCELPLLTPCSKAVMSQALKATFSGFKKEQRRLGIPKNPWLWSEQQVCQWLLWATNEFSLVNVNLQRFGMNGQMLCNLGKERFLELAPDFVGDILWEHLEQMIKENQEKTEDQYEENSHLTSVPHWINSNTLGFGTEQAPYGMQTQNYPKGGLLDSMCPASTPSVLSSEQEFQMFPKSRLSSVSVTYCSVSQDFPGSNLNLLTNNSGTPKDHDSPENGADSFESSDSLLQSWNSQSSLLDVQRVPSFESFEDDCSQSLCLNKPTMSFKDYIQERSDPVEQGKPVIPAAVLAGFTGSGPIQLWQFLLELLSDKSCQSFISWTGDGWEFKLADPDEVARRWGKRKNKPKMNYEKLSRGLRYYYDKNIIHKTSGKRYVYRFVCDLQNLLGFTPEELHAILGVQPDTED
# Method in brief: as §1
# SPDEF = target: T9, SPDEF (Homo sapiens, UniProt O95238 1-335); conditions: protein: recombinant; tags: N-terminal GST; dsDNA, one strand shown
# T9 sequence: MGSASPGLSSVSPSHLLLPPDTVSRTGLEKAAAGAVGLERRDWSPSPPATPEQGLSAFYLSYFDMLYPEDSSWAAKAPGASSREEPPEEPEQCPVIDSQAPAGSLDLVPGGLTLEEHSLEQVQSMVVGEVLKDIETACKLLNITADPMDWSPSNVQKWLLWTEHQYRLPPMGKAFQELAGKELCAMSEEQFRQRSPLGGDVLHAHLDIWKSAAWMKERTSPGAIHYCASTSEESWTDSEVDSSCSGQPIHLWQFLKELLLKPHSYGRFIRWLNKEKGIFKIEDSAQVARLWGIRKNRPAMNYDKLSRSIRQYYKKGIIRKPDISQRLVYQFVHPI
# Method in brief: as §1
# ETV7 = target: T10, ETV7 (Homo sapiens, UniProt Q9Y603 1-341); conditions: protein: recombinant; tags: N-terminal GST; dsDNA, one strand shown
# T10 sequence: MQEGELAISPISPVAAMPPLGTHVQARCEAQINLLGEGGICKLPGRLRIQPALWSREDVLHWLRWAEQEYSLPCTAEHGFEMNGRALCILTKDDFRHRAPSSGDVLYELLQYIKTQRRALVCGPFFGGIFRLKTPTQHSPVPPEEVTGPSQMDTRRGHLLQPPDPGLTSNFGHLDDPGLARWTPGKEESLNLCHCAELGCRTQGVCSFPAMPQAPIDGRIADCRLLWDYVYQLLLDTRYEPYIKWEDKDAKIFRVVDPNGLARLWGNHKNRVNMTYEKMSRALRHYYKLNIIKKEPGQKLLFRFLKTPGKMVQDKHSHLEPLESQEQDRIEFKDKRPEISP
# Method in brief: as §1
# ELF5 = target: T11, ELF5 (Homo sapiens, UniProt Q9UKW6-2 1-255); conditions: protein: recombinant; tags: N-terminal GST; dsDNA, one strand shown
# T11 sequence: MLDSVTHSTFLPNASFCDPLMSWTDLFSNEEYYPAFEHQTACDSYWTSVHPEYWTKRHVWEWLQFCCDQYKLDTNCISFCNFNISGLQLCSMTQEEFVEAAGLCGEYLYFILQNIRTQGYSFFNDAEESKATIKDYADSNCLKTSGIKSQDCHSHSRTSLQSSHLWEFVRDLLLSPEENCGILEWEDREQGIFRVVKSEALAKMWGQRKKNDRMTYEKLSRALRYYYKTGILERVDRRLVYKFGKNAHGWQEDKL
# Method in brief: as §1
# ETV3 = target: T12, ETV3 (Homo sapiens, UniProt P41162-2 1-143); conditions: protein: recombinant; tags: N-terminal GST; dsDNA, one strand shown
# T12 sequence: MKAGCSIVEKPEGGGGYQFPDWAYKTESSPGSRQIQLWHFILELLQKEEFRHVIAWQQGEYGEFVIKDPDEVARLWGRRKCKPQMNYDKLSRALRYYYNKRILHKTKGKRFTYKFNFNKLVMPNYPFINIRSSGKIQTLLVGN
# Method in brief: as §1
# ETV6 = ETV6 (Homo sapiens, UniProt P41212 1-452); conditions: protein: recombinant; tags: N-terminal GST; dsDNA, one strand shown
# Chain of ETV6 (P41212 whole entry): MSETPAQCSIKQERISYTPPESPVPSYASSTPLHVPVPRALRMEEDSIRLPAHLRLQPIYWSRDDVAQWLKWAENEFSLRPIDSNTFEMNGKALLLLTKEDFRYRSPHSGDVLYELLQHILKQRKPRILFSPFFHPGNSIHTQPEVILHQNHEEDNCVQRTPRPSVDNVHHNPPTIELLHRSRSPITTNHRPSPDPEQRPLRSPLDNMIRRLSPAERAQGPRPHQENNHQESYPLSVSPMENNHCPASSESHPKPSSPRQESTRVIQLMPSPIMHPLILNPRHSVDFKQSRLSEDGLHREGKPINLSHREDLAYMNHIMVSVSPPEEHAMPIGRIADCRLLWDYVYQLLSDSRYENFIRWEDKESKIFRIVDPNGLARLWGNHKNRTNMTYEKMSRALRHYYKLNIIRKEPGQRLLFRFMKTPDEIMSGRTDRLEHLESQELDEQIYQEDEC
# Method in brief: as §1
sequence,measurement,setting,value
TTTTAC,binding signal,FEV,"1.37 fold enrichment (6-mer frequency, TF over GST control)"
same,binding signal,ETV5,"1.36 fold enrichment (6-mer frequency, TF over GST control)"
same,binding signal,HSF1,"1.37 fold enrichment (6-mer frequency, TF over GST control)"
same,binding signal,SPIC,"1.4 fold enrichment (6-mer frequency, TF over GST control)"
same,binding signal,ELF4,"1.37 fold enrichment (6-mer frequency, TF over GST control)"
same,binding signal,ELK4,"1.41 fold enrichment (6-mer frequency, TF over GST control)"
same,binding signal,ETV2,"1.37 fold enrichment (6-mer frequency, TF over GST control)"
same,binding signal,ELF3,"1.4 fold enrichment (6-mer frequency, TF over GST control)"
same,binding signal,CRX,"1.51 fold enrichment (6-mer frequency, TF over GST control)"
same,binding signal,ETV1,"1.46 fold enrichment (6-mer frequency, TF over GST control)"
same,binding signal,ERF,"1.3 fold enrichment (6-mer frequency, TF over GST control)"
same,binding signal,ETV3L,"1.32 fold enrichment (6-mer frequency, TF over GST control)"
same,binding signal,ETS2,"1.44 fold enrichment (6-mer frequency, TF over GST control)"
same,binding signal,SPDEF,"1.32 fold enrichment (6-mer frequency, TF over GST control)"
same,binding signal,ETV7,"1.52 fold enrichment (6-mer frequency, TF over GST control)"
same,binding signal,ELF5,"1.27 fold enrichment (6-mer frequency, TF over GST control)"
same,binding signal,ETV3,"1.45 fold enrichment (6-mer frequency, TF over GST control)"
same,binding signal,ETV6,"1.33 fold enrichment (6-mer frequency, TF over GST control)"
